In all, about 400,000 compounds went through this assay and about 2,100 (0.53%) were called active. Another 14% or so got no clear call; they are omitted. The rule behind the calls is not given here. The sample as a whole holds a higher share of actives than the screen did.
target: Ataxin-2 (Homo sapiens) (UniProt Q99700); experiment: qHTS for Inhibitors of ATXN expression.; format: functional
Sequence (Q99700 whole entry): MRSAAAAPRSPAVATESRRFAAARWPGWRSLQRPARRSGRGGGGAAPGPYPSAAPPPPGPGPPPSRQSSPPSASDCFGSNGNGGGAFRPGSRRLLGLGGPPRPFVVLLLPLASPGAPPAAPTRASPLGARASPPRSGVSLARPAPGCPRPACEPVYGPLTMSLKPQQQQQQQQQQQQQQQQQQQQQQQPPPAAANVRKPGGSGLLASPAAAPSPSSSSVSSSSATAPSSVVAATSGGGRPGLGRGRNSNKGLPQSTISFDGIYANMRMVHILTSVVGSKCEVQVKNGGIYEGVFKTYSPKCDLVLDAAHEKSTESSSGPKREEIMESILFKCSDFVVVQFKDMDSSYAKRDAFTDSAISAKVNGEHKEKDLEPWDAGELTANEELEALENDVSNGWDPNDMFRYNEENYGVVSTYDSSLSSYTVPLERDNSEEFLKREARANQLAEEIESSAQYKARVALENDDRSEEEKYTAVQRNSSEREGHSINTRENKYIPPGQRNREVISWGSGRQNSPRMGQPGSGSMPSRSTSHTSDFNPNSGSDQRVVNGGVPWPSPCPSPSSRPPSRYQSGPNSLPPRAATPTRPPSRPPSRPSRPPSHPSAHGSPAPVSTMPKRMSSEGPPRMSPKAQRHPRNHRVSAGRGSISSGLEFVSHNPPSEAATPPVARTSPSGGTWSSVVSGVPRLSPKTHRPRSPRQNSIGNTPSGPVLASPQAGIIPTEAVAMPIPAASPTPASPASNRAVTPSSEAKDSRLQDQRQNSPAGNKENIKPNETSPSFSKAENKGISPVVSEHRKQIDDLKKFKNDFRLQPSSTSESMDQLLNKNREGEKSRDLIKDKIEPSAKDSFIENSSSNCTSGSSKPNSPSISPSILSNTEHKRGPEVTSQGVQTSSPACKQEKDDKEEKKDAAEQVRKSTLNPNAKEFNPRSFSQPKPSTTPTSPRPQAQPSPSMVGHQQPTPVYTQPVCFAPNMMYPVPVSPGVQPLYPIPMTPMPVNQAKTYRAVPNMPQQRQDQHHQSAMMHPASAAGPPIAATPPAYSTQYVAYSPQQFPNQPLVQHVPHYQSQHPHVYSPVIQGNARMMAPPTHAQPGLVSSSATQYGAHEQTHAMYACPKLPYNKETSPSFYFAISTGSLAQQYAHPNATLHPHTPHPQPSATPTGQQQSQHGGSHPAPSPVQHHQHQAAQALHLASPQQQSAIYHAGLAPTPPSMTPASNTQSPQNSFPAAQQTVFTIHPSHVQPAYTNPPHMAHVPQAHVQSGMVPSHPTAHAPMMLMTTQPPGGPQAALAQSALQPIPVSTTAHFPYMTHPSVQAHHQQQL

Structure (SMILES) | Potency
OC[C@@H]1[C@@H](c2ccccc2)C(c2ccccc2)=NN1c1ccccc1 | inactive
COCCNC(=O)/C(C#N)=C/c1c(N2CCN(C)CC2)nc2ccccn2c1=O | inactive
Nc1nc(Cl)cc(=O)n1Cc1ccc(Cl)cc1 | inactive
C/C(=N\NC(=O)c1ccc(Br)cc1)C1C(=O)c2ccccc2C1=O | 35.5 µM (active)
CC(=O)Oc1ccc2c(c1)O/C(=C\c1ccncc1)C2=O | inactive
COc1ccc(-n2cccc2/C=C/[N+](=O)[O-])cc1 | 31.6 µM (active)
CN1CCN(c2nc3ccccn3c(=O)c2C=C(C#N)C#N)CC1 | inactive
Cc1cc(OCC(=O)OCC(=O)NCC2CCCO2)ccc1Cl (stereo unspecified) | inactive
CC(=O)c1ccc2c(c1)c(C#N)c1ccccc1[n+]2[O-] | inactive
Cc1cc(/C=C(\C#N)C(=O)NC2CCCCCC2)c(C)n1C | inactive
N#CCC(=O)N/N=C/c1ccc(N2N=C(c3ccccc3)CC2c2ccccc2)cc1 (stereo unspecified) | inactive
Oc1nc(-c2ccccn2)nc2sc(-c3ccccc3)cc12 | inactive
O=C1Cc2ccccc2C(=O)N1Cc1cccc(Cl)c1 | inactive
CN1CCCN(C(=O)/C=C/c2ccc(Cl)cc2Cl)CC1 | inactive
COC(=O)c1nc2n(n1)C(c1cc(OC)ccc1OC)C=C(c1ccc(Br)cc1)N2 (stereo unspecified) | inactive
CCCC1=Nc2ncnn2C(c2cccs2)/C1=C(\O)OCC (stereo unspecified) | inactive

Structure (SMILES) | Potency
C=CC[C@H](CC(=O)N(CCO)Cc1ccccc1)C(=O)N[C@H](COC(=O)[C@@H](CC=C)Cc1ccc(F)cc1)C(C)(C)C | 28.2 µM (active)
C/C(=N\NC(=S)Nc1cccc(C)c1)c1cc2ccccc2o1 | inactive
CCn1c(=N)c(C(=O)NC2CCCC2)cc2c(=O)n3ccccc3nc21 | inactive
COc1ccc(/C=C(\C#N)c2nc3cc(C)ccc3[nH]2)cc1Oc1ccc(C(F)(F)F)cc1[N+](=O)[O-] | 44.7 µM (active)
Cc1cc(C)cc(NC(=O)C2CCCN(C(=O)c3cnn(-c4ccccc4)c3-n3cccc3)C2)c1 (stereo unspecified) | 20 µM (active)
COc1ccc(C[C@H]2CN3C(=NC[C@@H]3C(C)C)N2CCNC(=O)c2ccc(C)c(Br)c2)cc1 | 20 µM (active)
Cc1nn2c(-c3ccc(F)cc3)ccnc2c1Cl | inactive
Cc1cc(C)c2c(N)c(C(=O)N/N=C/c3cccnc3)sc2n1 | inactive
Cc1cc(C)n2nc(SCC(=O)Nc3ccc(F)c(F)c3F)nc2n1 | inactive
Cc1cc(C)nc(Sc2ncnc(N)c2[N+](=O)[O-])n1 | 16.8 µM (active)
C=Cc1ccc(Cn2c(C(=O)O)c(CNCc3cccs3)c3ccc(C)cc32)cc1 | 25.1 µM (active)
Cc1ccc(-c2nnc(Nc3ccc4c(c3)OCO4)c3ccccc23)cc1S(=O)(=O)NC(C)C | inactive
Cn1nnc(NC(=S)NC(=O)c2ccc3ccccc3c2)n1 | inactive
CCCCN(CCCC)C(=O)C[n+]1cccc(/C=N/O)c1 | inactive
COc1ccc(C(=O)/C=C/c2ccc(N(C)C)cc2)c(OC)c1 | inactive

— ChEMBL document CHEMBL1201862, “PubChem BioAssay data set” (2004)
